Assay outcomes as filed in PubChem BioAssay.
PfGluPho inh – PfG6PD (Plasmodium falciparum) enzyme inhibition; PfGluPho enzyme, NADPH resazurin-diaphorase fluorescence; inhibition, % at 20 µM; hit rate 0.78% among 350,000; AID 504690;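 active = inhibition reaching at least a set limit at 20 µM in the primary screen, cut at about 59% in these data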;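 note: 0% = DMSO wells with substrate and 100% = DMSO wells lacking glucose-6-phosphate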
M18AAP inhibitor – PfM18AAP enzyme inhibition; recombinant PfM18AAP, H-Glu-NHMec fluorogenic cleavage; inhibition, % at 7.35 µM; hit rate 1.2% among 290,000; AID 1822;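 active = inhibition above the campaign mean inhibition over all tested compounds plus 3 SD, cut at about 28% in these data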;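 note: 0% = plate median of test compound wells and 100% = 2 mM ZnCl2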
Yeast superoxide – lowers age-related superoxide in aged yeast cells. S. cerevisiae aged cells, superoxide DHE fluorescence; stronger effect = lower value. superoxide response (% of plate mean), % at 10 µM. hit rate 0.18% among 330,000. AID 2690;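 active = superoxide response under a set limit, about three screen SD below normal, cut at about 65% in these data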;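 note: yeast aged for seven days with compound at 30 °C before DHE staining; 100% = average MFI of all compound-treated wells on the plate with controls excluded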
APOBEC3A inh – blocks human APOBEC3A ssDNA deamination; P31941; recombinant A3A, FAM/TAMRA ssDNA deamination fluorescence; AID 493011; inhibition, % at 20 µM; hit rate 0.41% among 330,000;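 active = at least 40% inhibition at 20 µM here, with at most 30% in a related deaminase screen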;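 note: plate controls were A3A with DMSO for no effect and wells lacking A3A enzyme for full effect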
A3G deaminase – inhibitors of human APOBEC3G DNA deaminase. inhibition, % at 20 µM. hit rate 0.28% among 330,000. Q9HC16. recombinant A3G, ssDNA deamination FAM/TAMRA fluorescence;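 active = inhibition of at least 40% at 20 µM, with no more than 30% in the related APOBEC3A deaminase screen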;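 note: plate controls were DMSO wells with A3G for no effect and wells lacking A3G enzyme for full effect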
Target sequence (Q9HC16 whole entry, looked up): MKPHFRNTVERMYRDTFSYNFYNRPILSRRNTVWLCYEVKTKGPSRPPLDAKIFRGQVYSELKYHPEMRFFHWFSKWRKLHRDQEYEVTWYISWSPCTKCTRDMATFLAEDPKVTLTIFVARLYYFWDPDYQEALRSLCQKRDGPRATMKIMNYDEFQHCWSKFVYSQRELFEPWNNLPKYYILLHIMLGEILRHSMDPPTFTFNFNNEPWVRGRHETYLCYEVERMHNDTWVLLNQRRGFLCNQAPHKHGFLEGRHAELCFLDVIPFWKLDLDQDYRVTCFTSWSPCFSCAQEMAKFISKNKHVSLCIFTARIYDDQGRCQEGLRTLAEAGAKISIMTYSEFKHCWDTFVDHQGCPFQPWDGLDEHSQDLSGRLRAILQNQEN
An asterisk follows results filed as active; nt = no result given. In the library only some 2.4% were active in any assay of this set; here they are far more common.

SMILES	PfGluPho inh	M18AAP inhibitor	Yeast superoxide	APOBEC3A inh	A3G deaminase
CCc1ccc2nc(NC(=O)c3ccc(N4C(=O)CCC4=O)cc3)sc2c1	0	-3	97	-3	-6
C[C@@H]1CN([C@@H](C)CO)S(=O)(=O)c2ccc(Br)cc2O[C@@H]1CN(C)C(=O)c1ccccn1	19	nt	nt	nt	nt
O=C(NNC(=O)c1ccccc1O)c1cccc(Br)c1	-39	30*	92	-8	-5
O=C(Nc1ccccc1NC(=O)c1csnn1)c1csnn1	-29	73*	92	1	-7
O=C(O)c1ccccc1NS(=O)(=O)c1ccc(NNC(=S)Nc2ccc(OC(F)F)cc2)c([N+](=O)[O-])c1	-1	44*	nt	nt	nt
COc1ccc2cc(/C(C)=N/NC(=S)Nc3cc(S(=O)(=O)N4CCOCC4)ccc3N3CCOCC3)ccc2c1	nt	30*	100	-3	-3
COc1cc(C(=O)NCc2nnc(SCC(=O)Nc3nc4ccccc4s3)o2)cc(OC)c1OC	-27	31*	103	1	-1
CCOC(=O)/C(C#N)=C1\CCCN1CC(N)=S	34	31*	103	-2	1
COc1ccc(S(=O)(=O)N2CCOCC2)cc1NC(=O)Cc1ccc2c(c1)OCCO2	-4	nt	96	-2	-6
CCCCCCC(=O)N(O)C1CC(=O)N(c2ccc(Cl)cc2)C1=O (stereo unspecified)	14	-9	101	-5	41*
COc1ccc(OC)c(N)c1	62*	6	103	-3	-3
CC(=O)c1c(C)nc2ccc([N+](=O)[O-])cc2c1-c1ccccc1	-15	-2	104	-2	-5
O=C(CNC1CCCCC1)Nc1cc(S(=O)(=O)N2CCOCC2)ccc1Cl	-15	-9	103	-4	-12
COc1cc(CNc2ccc3c(c2)CCC3)cc(OC)c1O	13	38*	99	-1	-6
COc1ccc(C(=O)NCc2nnc(SCC(=O)Nc3cc(C)on3)o2)cc1OC	18	30*	101	5	0
O=C(COc1cccc(C(F)(F)F)c1)N1CCN(c2ccccc2O)CC1	14	1	106	-1	-3
O=C(CSc1nc2ccccc2s1)NCc1cc([N+](=O)[O-])ccc1O	-27	nt	105	0	-3
O=C(CSc1ncn[nH]1)NCc1ccccc1	-5	10	101	3	1
c1ccc(C[n+]2csc3ccccc32)cc1	62*	30*	82	-2	2
O=C(N/N=C/c1ccc(O)cc1)c1ccc(NC(=O)c2ccccc2Br)cc1	0	-2	107	-4	-5
O=S(=O)(Nn1cnnc1)c1ccc2ccccc2c1	-14	20	67	-6	-6
O=C(c1ccccc1)c1cc(Cl)ccc1N1C(=O)C=CC1=O	112*	-104	nt	nt	nt
O=S(=O)(c1cccs1)N1CCN(c2ccc(O)cc2)CC1	27	37*	96	0	2
CCCOc1ccc(C(=O)CCC(=O)OCC(=O)N2CCN(S(=O)(=O)c3ccc(C)cc3C)CC2)cc1	-20	nt	nt	nt	nt
Cc1cc2c(c(=O)n1CCCn1ccnc1)C(c1ccco1)C(C#N)=C(N)O2 (stereo unspecified)	-2	28*	95	0	-6
COc1ccc(N2C(=O)CC(Nc3ccc(C(=O)O)cc3)C2=O)cc1OC (stereo unspecified)	2	2	73	0	-5
CC(=O)N1CCN(C(=S)c2ccc(-c3ccc(Cl)cc3)o2)CC1	62*	11	100	-2	5
O=C(O)Cc1c[nH]c2ccccc12	-1	nt	101	-5	-9
CCCCCCCCCCC[C@@H](C[C@@H]1OC(=O)[C@H]1CCCCCC)OC(=O)[C@H](CC(C)C)NC=O	28	2	92	5	13
O=C1c2sc3nc4n(c(=O)c3c2CCC1Br)CCCCC4 (stereo unspecified)	80*	5	100	1	26
